Shown is part of a subset that was picked to be rich in hits.
Tb PGK inh: T. brucei PGK inhibition; hit rate 0.043% among 380,000; P07378; PGK/GAPDH coupled, Kinase-Glo luminescence, 60 min; Potency, µM (series often up to 57.5 µM), without a hit: at the highest dose activity change, negative = inhibition, actives largely listed as inhibitors; active = well fitted inhibition curve with a large enough effect; inconclusive = small, poorly fitted or top-dose-only effect; inactive = no such curve, though single readings can be large or run the other way; note: potency is the fitted concentration of half-maximal effect; nearly all actives have a fitted effect of over 60% in size
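Luminescent ATP detection (Kinase-Glo Plus) follows a 60-minute room-temperature incubation, with wells lacking PGK as controls. Buffer: 100 mM TEA (pH 7.6), 5 mM MgCl2, 0.01% Tween-20. Coupling enzyme GAPDH (100 nM final) supplies unstable 1,3-BPG in-well.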
PI5P4K alpha inh: inhibitors of human PI5P4K alpha; P48426; PI5P4Kalpha enzyme, ADP-Glo luminescence, 60 min; stronger effect = lower value; max response, %; hit rate 1.2% among 330,000; active = max response of -50% or lower; inconclusive = between -30% and -50%; inactive = -30% or higher; note: value at the top dose of about 77 µM
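Single end-point luminescence (ADP-Glo) quantified ADP from PI5P4Kalpha turnover; ATP 5 microM final, 1 h at RT, 0.1% CHAPS and 0.28 mM EGTA in HEPES pH 7.4.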
PI4K2A block: PI4K2A (human) kinase inhibition; hit rate 0.13% among 420,000; purified PI4K2A, ADP-Glo luminescence, 1 h; stronger effect = lower value; activity change, negative = inhibition, % at 76.9 µM; Q9BTU6; in the data active = activity change below about -50%; inconclusive = mostly about -30% to -49%;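 note: -100% = wells without enzyme as full effect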
Target sequence (Q9BTU6 whole entry, looked up): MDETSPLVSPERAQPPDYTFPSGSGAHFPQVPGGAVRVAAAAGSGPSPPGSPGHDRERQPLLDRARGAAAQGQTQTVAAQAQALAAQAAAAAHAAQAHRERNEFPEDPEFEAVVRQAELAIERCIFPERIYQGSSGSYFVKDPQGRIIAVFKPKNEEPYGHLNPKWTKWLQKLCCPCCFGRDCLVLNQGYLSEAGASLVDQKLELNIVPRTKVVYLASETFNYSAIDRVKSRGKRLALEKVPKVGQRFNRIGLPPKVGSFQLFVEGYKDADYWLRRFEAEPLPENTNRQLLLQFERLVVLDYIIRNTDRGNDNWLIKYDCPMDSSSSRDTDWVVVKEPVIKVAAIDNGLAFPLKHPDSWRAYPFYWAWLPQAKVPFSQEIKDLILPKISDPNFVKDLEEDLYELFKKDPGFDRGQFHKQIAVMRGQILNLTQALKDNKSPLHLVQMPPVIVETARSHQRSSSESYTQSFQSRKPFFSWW
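ADP-Glo luminescence measured ADP generated by PI4K2A enzyme (4 ug/mL before mixing) with 1.2 mM PI substrate (pre-mix) and 300 microM ATP (pre-mix). Tris pH7.5 buffer with MgCl2, Triton X-100; 1 h reaction at ambient temperature.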
Pin1 inhibitor: human Pin1 inhibition; Q13526; Pin1 FP peptide displacement, HiFluor488, 10 min; Potency, µM (highest dose often 115 µM), without a hit: at the top dose activity, negative = inhibition, hits mostly inhibitors; hit rate 0.009% among 390,000; AID 504891; active = well fitted inhibition curve with a large enough effect in the polarisation, with a control signal flat, not every such curve was filed as active; inconclusive = small, poorly fitted or top-dose-only effect, or effect the other way, or a change in a side signal; inactive = no such curve, though single readings can be large or run the other way; the % refers to the polarisation; note: potency is the fitted concentration of half-maximal effect
Target sequence (Q13526 whole entry, looked up): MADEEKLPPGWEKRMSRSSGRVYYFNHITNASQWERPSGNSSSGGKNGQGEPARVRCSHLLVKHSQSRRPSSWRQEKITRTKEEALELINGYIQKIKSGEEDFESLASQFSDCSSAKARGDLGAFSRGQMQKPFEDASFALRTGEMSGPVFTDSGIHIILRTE
The depositor's hits bear a star; i = inactive; u = inconclusive; x = not tested or not shown; ! = not confirmed by another sample. Unless noted, % is set by controls: 0 for no effect and ±100 for the full control effect.

SMILES	Tb PGK inh	PI5P4K alpha inh	PI4K2A block	Pin1 inhibitor
COc1cc(/C=C2/C(=O)N(c3cccc(Br)c3)N=C2C)cc(OC)c1O	-9.1%	6.8	-54.0*	32.6%
Cc1snc(SCC(=O)c2ccc([N+](=O)[O-])cc2)c1C#N	0.3%	-57.3*	-2.9	-6.6%
COc1ccc(C2CC(=O)N3CN(C4CCCCC4)CSC3=C2C#N)cc1 (centres undefined)	-6.2%	x	-3.9	-20.6%
CCN[C@@H]1C[C@H](N)[C@@H](OC2OC(CN)=CCC2N)[C@H](O)[C@H]1O[C@H]1OC[C@](C)(O)[C@H](NC)[C@H]1O (some centres undefined)	x	x	i	x
Cc1nc(S/C(=C\c2ccc(OCc3ccccc3Cl)cc2)C(=O)O)n[nH]1	-0.4%	u	-5.1	-3.8%
Cc1c(C(=O)O)sc2nc(/C=C/c3cccc(F)c3)[nH]c(=O)c12	-15.1%	-54.6*	-0.8	9.4%
O=C(O)COc1ccc(/C=C2\SC(=Nc3ccccc3)N(c3ccccc3)C2=O)cc1	-3.3%	-3.8	-1.0	0.4%
CC(C)C(OC(=O)CNC(=O)c1ccccc1)C(=O)Nc1cc(C(F)(F)F)ccc1Cl (centres undefined)	x	x	x	0.6%
CN(C)CCCN(C(=O)c1cc2cc([N+](=O)[O-])ccc2s1)c1nc2cc3c(cc2s1)OCCO3	0.0%	-69.4*	-6.5	u
Cc1snc(SCC(=O)c2ccc(F)cc2)c1C#N	7.8%	3.3	-0.4	-2.1%
Cc1cc(N2C(=O)C(O)=C(C(=O)c3cc4ccccc4o3)C2c2cccc(Cl)c2)no1 (centres undefined)	-4.5%	-80.5*	0.3	u
C#CCOCCOCCOCCNc1nc(N2CCN(C(=O)CCCCCCCCCCNC(=O)[C@H](CO)n3cc(CCCSC)nn3)CC2)nc(N2CCN(C(=O)CCCCCCCCCCNC(=O)[C@H](CCCN=C(N)N)n3cc(C[C@@H](C)CC)nn3)CC2)n1	-2.0%	-79.0*	2.0	260.1%
CCOc1ccc2nc(/N=C/c3nc(-c4ccc(Br)cc4)oc3O)sc2c1	-6.7%	-63.2*	-7.1	u
O=C(Nc1cccc2c(=O)[nH][nH]c(=O)c12)c1ccc([N+](=O)[O-])cc1	x	-64.5*	-10.0	x
Cc1ccc(Cl)cc1N1CCN(S(=O)(=O)c2ccc3c(c2)CCN3C(=O)C2CCC2)CC1	-6.9%	x	-0.7	-0.6%
CN(C)S(=O)(=O)c1cccc(C(=O)Nc2cc3c(cc2C(=O)O)OCCCO3)c1	-14.0%	-10.1	2.0	-1.7%
CN(C)c1ccc(N=Nc2nc3ccccc3n2C)cc1	14.1µM*	-59.3*	-69.5*	23.7%
N[C@H](C(=O)O)c1ccc(O)cc1	x	x	i	x
CNS(=O)(=O)c1ccc2nc(NC(=O)/C=C/c3ccco3)sc2c1	-2.9%	u	-61.5*	u
CSS(=O)(=O)c1cccc2cccnc12	8.6%	-90.5*	5.9	5.0%
O=C(NC1CCCCC1)C(c1ccccc1)n1c(=O)c(-c2ccco2)nc2ccccc21 (centres undefined)	x	-79.8*	-17.8	x
CCCc1ccc(C(O)c2ncc(-c3cccc(C)c3)[nH]2)cc1 (centres undefined)	x	2.3	-0.3	x
Cc1c(C(=O)O)sc2nc(/C=C/c3ccccc3OC(F)F)[nH]c(=O)c12	-16.2%	-63.0*	-0.4	u
Cc1cccc(/C=C2/Sc3ccc(C(=O)NCCN4CCCC4)cc3NC2=O)c1	7.8%	-12.4	-2.7	25.9%
Cn1c(N=Nc2ccccc2)nc2ccccc21	u	-74.3*	-87.3*	-2.9%
SMILES	Tb PGK inh	PI5P4K alpha inh	PI4K2A block	Pin1 inhibitor
S=c1[nH]nc(-c2n[nH]c3c2CCC3)n1N=Cc1ccco1	x	x	0.7	x
C=CCn1c(SCC(=O)N(CC)C2CCS(=O)(=O)C2)nc2ccccc2c1=O (centres undefined)	i	0.1	11.2	3.4%
O=C(O)C1=CC(=C(c2ccc(O)c(C(=O)O)c2)c2ccc(O)c(C(=O)O)c2)C=CC1=O	x	x	-85.7*	x
CCN1CCN(Cc2ccc(NC(=O)c3ccc(C)c(/C=C/c4cnc(Nc5cc(N6CCNCC6)nc(C)n5)cn4)c3)cc2C(F)(F)F)CC1	-0.4%	-73.5*	-3.7	u
Cc1nc(C)c(-c2csc(Nc3ccc(C(=O)O)c(O)c3)n2)s1	-0.4%	-72.5*	0.2	u
Cc1ccc(C(=O)Nc2cccc(C(F)(F)F)c2)cc1NC(=O)c1c[nH]c2cc(C(F)(F)F)ccc2c1=O	-5.2%	-0.8	-4.5	-1.2%
COc1cccc(C2c3c(ncn(-c4cccc(Cl)c4)c3=N)Oc3ccc4ccccc4c32)c1 (centres undefined)	x	x	x	40.1%
CCN(CC)CCNC(=O)c1c2c(nc3ccccc13)C(=O)N(C1CCCCC1)C2	0.8%	x	0.1	1.3%
O=C1N=C(N2CCN(c3ccccc3)CC2)S/C1=C\c1cn[nH]c1-c1ccccc1	-8.9%	-51.5*	-2.6	24.0%
COc1cccc(-n2c(C)cc(/C=C3/C(=N)N4C(=NC3=O)SN=C4S(C)(=O)=O)c2C)c1	-9.1%	-63.3*	-20.1	u
O=C1C(=O)N(Cc2ccco2)C(c2cccs2)/C1=C(\O)c1cccc([N+](=O)[O-])c1 (centres undefined)	i	-79.0*	-1.6	0.9%
CC[n+]1ccc(C[n+]2ccccc2)c2ccccc21	i	-53.1*	-14.2	u
CC(C)N1CCc2c(sc(NC(=S)NC(=O)c3ccccc3)c2C#N)C1	-7.6%	-51.3*	3.9	u
COc1cc(/C=C2\CCc3c2nc2ccccc2c3C(=O)O)cc(OC)c1OC	u	-62.2*	-6.3	u
COc1ccc(/C=C2/SC(=O)NC2=O)cc1	i	u	-3.4	8.3%
CCCCN(C)Cc1c(O)ccc2c(=O)c(-c3ccccc3OC)coc12	i	4.6	-3.1	-2.8%
COC(=O)[C@]12C[C@H](CC(=O)NCc3ccc(C)o3)C(=O)N(Cc3ccccc3)C1=C[C@H](COCc1ccccc1)O[C@@H]2C	x	x	-8.2	x
CCOC(=O)c1ccccc1NC(=O)C(=O)Nc1ccc2nc3n(c(=O)c2c1)CCCCC3	-9.1%	x	0.4	0.1%
Cc1cccc(OCC(=O)Nc2ccc(NC(=O)c3ccccc3)cc2)c1	15.0%	3.7	2.4	16.1%
O=C(O)c1ccc(-c2ccc(/C=N/Nc3ccc([N+](=O)[O-])cc3)o2)cc1	-6.4%	-54.7*	-1.2	u
Clc1ccc(C(Cn2ccnc2)OCc2ccc(Sc3ccccc3)cc2)c(Cl)c1 (centres undefined)	x	x	-0.7	x
Cc1ccc(C(=O)Oc2ccc(C(O)CNC(C)(C)C)cc2OC(=O)c2ccc(C)cc2)cc1 (centres undefined)	x	x	1.9	x
CCCCCc1c2c(cc(O)c1C(=O)O)OC(=O)c1c(cc(OC)cc1C(=O)CCCC)O2	-10.4%	u	-0.3	17.8µM*

Screening results (PubChem BioAssay)
